Most compounds without a hit are left out; they make up all but 3% or so of the library.
TRAIL sens C8 = caspase-8 TRAIL sensitization | NB7+C8 cells + TRAIL, ATPlite viability luminescence | inhibition (viability loss, TRAIL sensitization), % at 10 µM | actives 1% (n = 360,000);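 active = compounds causing at least 50% loss of cell viability in the single-dose screen, relative to plate controls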
SENP8 block-1 = SENP8 protease inhibition; Q96LD8; purified SENP8, Z-RLRGG-aminoluciferin cleavage, luminescence; inhibition, % at 10 µM; actives 1.2% (n = 330,000); AID 2540; in the data active = inhibition above about 50%
Target sequence (Q96LD8 whole entry, looked up): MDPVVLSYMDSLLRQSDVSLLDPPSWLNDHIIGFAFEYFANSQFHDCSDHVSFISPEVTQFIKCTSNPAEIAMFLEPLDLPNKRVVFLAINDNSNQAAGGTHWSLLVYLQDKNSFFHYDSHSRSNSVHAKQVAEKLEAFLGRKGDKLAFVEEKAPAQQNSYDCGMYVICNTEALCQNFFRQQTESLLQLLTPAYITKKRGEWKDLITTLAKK
SENP8 block-2 = SENP8 (human) protease inhibition; Q96LD8; recombinant SENP8, Nedd8 substrate fluorescence; inhibition, % at 20 µM; actives 0.64% (n = 360,000); in the data active = inhibition mostly above about 40%, no sharp cut-off; inactive = mostly below about 27%
PPC-1+TRAIL kill = kills PPC-1 cancer cells in the presence of TRAIL. PPC-1 cells + TRAIL, ATPLite viability luminescence. cell killing (% activity), % at 4 µM or 5 µM. actives 0.41% (n = 220,000). AID 1443;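 active = cell killing above 50% in the first pass at 4 µM, then a duplicate retest at 5 µM averaging 50% or more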
SENP6 inh = SENP6 protease inhibition. Recombinant SENP6 catalytic domain, aminoluciferin luminescence. inhibition, % at 10 µM. actives 1.8% (n = 330,000). AID 2599;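 active = inhibition above about 50% at the single tested dose, limit read from the data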
Target sequence (Q9GZR1 628-1112 limits assumed): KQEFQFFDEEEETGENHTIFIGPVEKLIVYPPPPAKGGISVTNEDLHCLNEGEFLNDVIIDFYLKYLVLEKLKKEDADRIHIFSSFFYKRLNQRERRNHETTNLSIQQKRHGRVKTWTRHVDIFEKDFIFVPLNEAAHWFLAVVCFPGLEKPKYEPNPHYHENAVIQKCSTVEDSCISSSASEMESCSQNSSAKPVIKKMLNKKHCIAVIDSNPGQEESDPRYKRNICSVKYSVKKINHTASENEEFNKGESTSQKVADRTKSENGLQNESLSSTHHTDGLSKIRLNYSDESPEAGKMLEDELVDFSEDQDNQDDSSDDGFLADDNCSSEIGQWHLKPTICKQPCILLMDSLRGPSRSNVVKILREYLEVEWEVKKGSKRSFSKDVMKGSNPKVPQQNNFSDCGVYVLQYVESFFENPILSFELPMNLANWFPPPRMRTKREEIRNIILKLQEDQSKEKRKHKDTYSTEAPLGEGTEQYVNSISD
SENP7 inh = SENP7 protease inhibition | inhibition, % at 5 µM | actives 1.5% (n = 330,000) | recombinant SENP7, Z-RLRGG-aminoluciferin luminescence, 40 min;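 active = inhibition above about 50% at the single test dose, limit read from the data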
SENP8 inh conf = SENP8 (human) inhibition, single concentration confirmation. shares compounds with SENP8 block-2. purified SENP8, Nedd8-AMC/pro-Nedd8 cleavage fluorescence, 30 min. inhibition, % at 25 µM. actives 15% (n = 1,400). AID 624319; in the data active = inhibition mostly above about 39%, no sharp cut-off; inactive = mostly below about 34%
Large screens that a line does not name were inactive (follow-up assays come after a bar, where shown).

Cc1ccccc1CNC(=O)c1csc([C@@H]2C[C@H](O)[C@@H](CO)O2)n1	none (no result: SENP8 block-1, PPC-1+TRAIL kill, SENP6 inh, SENP7 inh)
C#CCn1cc(Cl)cc(C(=O)Nc2ccccc2)c1=O	none (no result: PPC-1+TRAIL kill)
O=C(c1ccco1)N1CCC(c2nc3c(nnn3Cc3ccccc3Cl)c(=O)[nH]2)CC1	none (no result: PPC-1+TRAIL kill)
CN(C)c1cccc2c1c(NC(=O)c1ccc(Cl)cc1)nn2C	SENP8 block-2 60 | SENP8 inh conf inactive
NC(=O)CC(NC(=O)Cc1ccc(Cl)cc1)c1ccc(NC2CCCCCCC2)c([N+](=O)[O-])c1 (stereo not given)	none (no result: PPC-1+TRAIL kill)
CC1(C)CC(NC(=O)C(Cl)(Cl)Cl)CC(C)(C)N1	none
Cc1ccc2c(c1)c(/C=C/c1cc[n+](C)cc1)c(C)n2C	SENP8 block-2 44 (no result: PPC-1+TRAIL kill) | SENP8 inh conf inactive
O=C(CCCCn1c(=O)c2ccccc2n(Cc2ccccc2F)c1=O)NC1CCN(Cc2ccccc2)CC1	SENP8 block-2 40 | SENP8 inh conf inactive
COc1ccc([C@@H]2CC(=O)c3c(O)cc(O)cc3O2)cc1O	none (no result: PPC-1+TRAIL kill)
COC(=O)c1c(NC(=O)c2ccccc2)sc2c1CC(C)(C)NC2(C)C	none
Cc1cccc(C)c1C(O)c1ncc(-c2ccc(F)cc2)[nH]1 (stereo not given)	none (no result: SENP8 block-1, PPC-1+TRAIL kill, SENP6 inh, SENP7 inh)
Cc1cc(C)nc(NC(=NCCc2c[nH]c3ccccc23)NC(=O)C(C)(C)C)n1	SENP8 block-2 46 | SENP8 inh conf inactive
Cc1cccc(-c2cc3nc4c(c(N5CCC6(CC5)OCCO6)n3n2)CCCC4)c1	none (no result: PPC-1+TRAIL kill)
CCCC(=O)OCCNc1cc(SCc2ccco2)c2nonc2c1[N+](=O)[O-]	SENP8 block-2 62 | SENP8 inh conf inactive
Cc1ccc(-c2nnc(-c3ccncc3)n2-c2ccc(C)cc2)cc1	SENP8 block-2 62 | SENP8 inh conf inactive
O=C(N/N=C/c1ccccn1)c1ccc(Cl)c(Cl)c1	none (no result: PPC-1+TRAIL kill)
CCCC(=O)N1CCN(c2ccc(NC(=O)c3ccc([N+](=O)[O-])o3)cc2)CC1	SENP8 block-2 54 (no result: SENP8 block-1, SENP6 inh, SENP7 inh) | SENP8 inh conf inactive
O=[N+]([O-])c1cc(C(F)(F)F)cc([N+](=O)[O-])c1N1CCN(S(=O)(=O)c2ccccc2)CC1	SENP8 block-2 40 | SENP8 inh conf inactive
CCCCCCC(=O)Nc1ccc(S(=O)(=O)Nc2onc(C)c2C)cc1	none (no result: PPC-1+TRAIL kill)
Cc1[nH]cnc1CN1CCc2c(c3ccccc3n2C)C1=O	SENP8 block-2 84 (no result: PPC-1+TRAIL kill) | SENP8 inh conf 76
C/C(=N\Nc1ccc(S(=O)(=O)Nc2ccccc2)cc1[N+](=O)[O-])c1ccc(N2CCOCC2)cc1	SENP8 block-2 44 | SENP8 inh conf inactive
CC(=O)Nc1ccc(/C=C/c2nc3ccccc3[nH]c2=O)cc1	none (no result: PPC-1+TRAIL kill)
O=C1Nc2ccc(Br)cc2C12NNc1ccccc1O2 (stereo not given)	SENP8 block-2 43 | SENP8 inh conf inactive
O=C1CC(SC(=S)C2CCCC2=O)C(=O)N1 (stereo not given)	SENP8 block-2 41 (no result: SENP8 block-1, PPC-1+TRAIL kill, SENP6 inh, SENP7 inh) | SENP8 inh conf inactive
CCOC(=O)c1sc(NC(=O)/C=C/c2c(F)cccc2Cl)nc1C	none
COc1cc(OC)cc(-c2noc(-c3csc([C@@H]4C[C@H](O)[C@@H](CO)O4)n3)n2)c1	none (no result: SENP8 block-1, PPC-1+TRAIL kill, SENP6 inh, SENP7 inh)
O=C(O)COc1ccc2nsnc2c1Cl	none
Cc1nc(N2CCOCC2)nc(Oc2ccccc2F)c1[N+](=O)[O-]	SENP8 block-2 41 | SENP8 inh conf inactive
CCc1ccc(C(=O)NNc2ccccc2F)cc1	SENP8 block-2 26 | SENP8 inh conf inactive
O=C(Cc1ccccc1)NCC(=O)N/N=C/c1ccc([N+](=O)[O-])s1	none (no result: PPC-1+TRAIL kill)
Nc1nnc(-c2ccc([N+](=O)[O-])o2)s1	SENP8 block-2 37 (no result: SENP8 block-1, PPC-1+TRAIL kill, SENP6 inh, SENP7 inh) | SENP8 inh conf inactive
COc1ccc(NC(=O)C2(S(=O)(=O)c3ccc(C)cc3)CC2)cc1	none (no result: PPC-1+TRAIL kill)
COCOc1ccc(C2CC(=O)c3c(OCOC)cc(OCOC)cc3O2)cc1 (stereo not given)	SENP8 block-2 54 (no result: PPC-1+TRAIL kill) | SENP8 inh conf inactive
CC(=O)CSc1ncnc2nc[nH]c12	none
COc1cccc2sc(N)nc12	none (no result: PPC-1+TRAIL kill)
Cc1ccc(S(=O)(=O)N[C@@H](CC(C)C)C(=O)N2CCC(C(=O)N[C@@H](Cc3ccccc3)C(=O)O)CC2)cc1	SENP8 block-2 65 (no result: PPC-1+TRAIL kill) | SENP8 inh conf inactive
O=C(NNC(=O)c1ccc(-c2ccccc2)cc1)Nc1ccccc1F	none (no result: PPC-1+TRAIL kill)
Cc1onc(-c2c(Cl)cccc2Cl)c1C(=O)N=S(C)(=O)c1ccccc1 (stereo not given)	SENP8 block-2 41 | SENP8 inh conf inactive
N#CC(c1ccccc1)c1ccc([N+](=O)[O-])cc1 (stereo not given)	none (no result: SENP8 block-1, PPC-1+TRAIL kill, SENP6 inh, SENP7 inh)
Cn1c(Cc2ccccc2)nnc1SCC(=O)c1cccs1	SENP8 block-2 40 | SENP8 inh conf inactive
Cc1nnc(N/N=C/c2ccccc2C(F)(F)F)n1N	none (no result: PPC-1+TRAIL kill)
O=C(Nc1ccccc1F)c1ccc(CNS(=O)(=O)c2cccc(C(F)(F)F)c2)cc1	SENP8 block-2 48 | SENP8 inh conf inactive
CC1CCC(NC(=O)COC(=O)CSc2ccc(C(N)=O)cc2[N+](=O)[O-])CC1 (stereo not given)	none (no result: PPC-1+TRAIL kill)
Cc1nc2ncccn2c1-c1csc(Nc2ccc(O)cc2)n1	none
CNC(=O)N(O)C1N(/N=C/c2ccc(N(C)C)cc2)C(=S)SC1(C)C (stereo not given)	none (no result: PPC-1+TRAIL kill)
O=C(Nc1ccc(N2CCN(C(=O)c3ccc(Cl)cc3)CC2)cc1)c1ccc([N+](=O)[O-])o1	SENP8 block-2 33 (no result: SENP8 block-1, SENP6 inh, SENP7 inh) | SENP8 inh conf inactive
O=C(COC(=O)c1ccc([N+](=O)[O-])o1)NCc1ccc(F)cc1	SENP8 block-2 43 (no result: PPC-1+TRAIL kill) | SENP8 inh conf 78
COc1cc(OC)c([N+](=O)[O-])cc1/C=N/NC(=O)c1ccncc1	SENP8 block-2 43 | SENP8 inh conf 97
CCN(c1ccc(OC)cc1)S(=O)(=O)N1CCCC(C(=O)NCc2ccc(OC(C)C)cc2)C1 (stereo not given)	none (no result: SENP8 block-1, PPC-1+TRAIL kill, SENP6 inh, SENP7 inh)
COc1ccc(S(=O)(=O)N2CCC(C(=O)N3CCN(c4ccccc4OC)CC3)CC2)cc1	SENP8 block-2 43 | SENP8 inh conf inactive
COc1cccc(N2CCN(c3ccc4nnc(CCC(=O)Nc5ccc(OC)c(OC)c5)n4n3)CC2)c1	none (no result: PPC-1+TRAIL kill)
O=C(Cn1nc(C(=O)O)c2ccccc2c1=O)Nc1cc(S(=O)(=O)N2CCCCC2)ccc1Cl	none (no result: PPC-1+TRAIL kill)
